# Experimental data: PubChem BioAssay (EPA / NIEHS)
# Activity calls are given as the source filed them. How the source made its calls: active means hit-call score of the fitted dose curve at least 0.9, where 1 is the maximum; inactive means score below 0.9.
# Test: ATG_E_Box_CIS: Attagene CIS-FACTORIAL HepG2 Assay for human Enhancer Box (E-box) (AID 2282936)
# Conditions: HepG2 E-box cis-reporter transcription, actives raise or lower the signal
# Description: ATG_CIS is a cell-based, multiplexed-readout assay that uses HepG2, a human liver cell line, with measurements taken at 24 hours after chemical dosing in a 24-well plate.ATG_E_Box_CIS is one of 52 assay component(s) measured or calculated from the ATG_CIS assay. It is designed to make measurements of mRNA induction, a form of inducible reporter, as detected with fluorescence intensity signals by Reverse transcription polymerase chain reaction (RT-PCR) and Capillary electrophoresis technology.Data from the assay component ATG_E_Box_CIS was analyzed into 1 assay endpoint. This assay endpoint, ATG_E_Box_CIS, was analyzed with bidirectional fitting relative to DMSO as the negative control and baseline of activity. Using a type of inducible reporter, measures of mRNA for gain or loss-of-signal activity can be used to understand the reporter gene at the transcription factor-level as they relate to the gene USF1. Furthermore, this assay endpoint can be referred to as a primary readout, because this assay has produced multiple assay endpoints where this one serves a reporter gene function. To generalize the intended target to other relatable targets, this assay endpoint is annotated to the dna binding intended target family, where the subfamily is basic helix-loop-helix protein.
# Human liver HepG2 cells are transiently transfected with multiple reporter transcription units (MRTUs) in 6-well plates using FuGene 6 reagent (Roche; 3 ml FuGene/1 mg DNA). The MRTU constructs are regulated by a cis-regulating element (promoter). […] A major difference between the CIS and TRANS system is that in CIS activities of endogenous TFs are measured, whereas the TRANS assay evaluates changes in activities of exogenous, chimeric NR-Gal4 proteins. […] At the end of 24 hour incubation, total RNA was isolated using TriZol reagent (Invitrogen). The isolated RNA is then reverse-transcribed using oligo(dT) primer and Mo-MLV reverse transcriptase (Invitrogen) with DNAse I (Ambion) treatment for 30 min. The one-tenth of the produced cDNA was amplified by PCR using Taq DNA polymerase (Invitrogen) and two reporter sequence-specific primers. The PCR products were fluorescently labeled by primer extension with 6-arboxyfluorescein (6-FAM) 5'-labeled reporter sequence-specific primer (2 min at 95 C, 20 s at 68 C and 10 min at 72 C) and these products were digested with 5U of HpaI (New England Biolabs) for 2h at 37 C. The fragments were purified using Qiaquick PCR columns (Qiagen), analyzed on an ABI 3130xL genetic analyzer (Applied Biosystems) with peak positions identified by using a set of X-rhodamine (ROX)-labeled MapMarker1000 molecular weight standards (BioVentures). The raw capillary electrophoresis data was processed using Attagraph software (Attagene).
SMILES,outcome,AC50
C=CC(C)(CCC=C(C)C)OC(=O)C(C)C (stereo not given),inactive,–
CCCCCCOc1cc(C)c(O)c(C)c1C,inactive,–
CC=C1CC2C=CC1C2 (stereo not given),inactive,–
CN(C)c1ccc(N=Nc2ccccc2C(=O)O)cc1,–,15.6 µM (active)
O=Nc1ccc(O)cc1,inactive,–
Cc1ccc(C2OC[C@@H]3OC(c4ccc(C)cc4)O[C@H]([C@H](O)CO)[C@@H]3O2)cc1 (stereo not given in full),inactive,–
O=C(c1ccccc1)C1CCC1,inactive,–
CCCCC/C=C\CCC=O,inactive,–
CC(C)(Oc1ccc(C2CC2(Cl)Cl)cc1)C(=O)O (stereo not given),inactive,–
NC(=O)C1CO1 (stereo not given),inactive,–
CC(C)=CC1CC(C)CCO1 (stereo not given),inactive,–
C=CCOc1c(Br)cc(Br)cc1Br,inactive,–
CC(=O)[C@H]1[C@H](C#N)C[C@H]2[C@@H]3CC=C4C[C@@H](O)CC[C@]4(C)[C@H]3CC[C@@]21C,inactive,–
CCCCCCCCCCCCCCCC[N+](C)(C)CC,–,13.5 µM (active)
CC1=CC[C@H]2C[C@@H]1C2(C)C,inactive,–
O=Cc1ccc(CO)o1,inactive,–
CCCCCCCCCCC=CC#N,inactive,–
CC/C=C\C/C=C\C/C=C\CCCCCCCC(=O)O,–,100 µM (active)
O=c1c2ccccc2nnn1CCl,inactive,–
C=C[Si](C)(C)O[Si](C)(C)C=C,inactive,–

SMILES,outcome,AC50
FC(F)(F)C(=NOCC1OCCO1)c1ccc(Cl)cc1,inactive,–
CC/C=C\CCOC(=O)CCCCC,inactive,–
COC(F)(F)C(F)(C(F)(F)F)C(F)(F)F,inactive,–
CC(C)c1ccc2c(c1)CC[C@H]1[C@](C)(CN)CCC[C@]21C,inactive,–
CCCCCCC(O)CO (stereo not given),inactive,–
O=C1CCCN1CCO,inactive,–
O=C1CCCC(=O)O1,inactive,–
CC(=O)Oc1ccc(C)cc1,inactive,–
FC(F)=C(F)OC(F)(F)C(F)(F)C(F)(F)F,inactive,–
CCCCCCCCCCc1ccccc1,inactive,–
O=C(OCC1CCC2OC2C1)C1CCC2OC2C1 (stereo not given),inactive,–
CCCCCCCC[N+](C)(CCCCCCCC)CCCCCCCC,inactive,–
Oc1ccc(Cl)cc1Cc1cc(Cl)ccc1O,inactive,–
CC(C)(C)c1ccc(N)cc1,inactive,–
C=COCCCC,inactive,–
O=C(Nc1ccccc1SSc1ccccc1NC(=O)c1ccccc1)c1ccccc1,inactive,–
CCCC(C)CCC(C)=O (stereo not given),inactive,–
Cc1cccc(C(=O)O)c1,inactive,–
Cc1oncc1C(=O)Nc1ccc(C(F)(F)F)cc1,inactive,–
C=C1C2CCC(C2)C1(C)C (stereo not given),inactive,–
